# In ChEMBL document CHEMBL4513216, “Probing the Open Global Health Chemical Diversity Library for Multistage-Active Starting Points for Next-Generation Antimalarials” (ACS Infect Dis, 2020):
# Among all 69,000 compounds or so, about 8,600 (12%) showed an effect of 50% or more. Only a selection was taken, and strong results are over-represented in it overall.
# System: Plasmodium berghei
# Experiment: Screen against P. berghei liver stage (PbLuc), transformed with Luciferase, at 10uM
# Type: functional, HepG2
# Conditions: tested at 10 uM
row,Structure (SMILES),INHIBITION [%]
1,CCOc1ncccc1C(=O)N1CCCC1c1c(C)nn(C)c1OC (stereo unspecified),32.4
2,CCn1cc(S(=O)(=O)N2CCCCCC2c2cc(C)no2)cn1 (stereo unspecified),-7.66
3,c1nc(CCC2CCCN2)cc(N2CCCCCC2)n1 (stereo unspecified),5.11
4,CC(C)CCC1=NC2(CCN(C(=O)N3CCN(C)CC3)CC2)C(=O)N1,-23.5
5,O=C(CC1CC1)N1CCC2(CCCN(c3ncccn3)C2)CC1,52
6,COc1c(C(=O)NCC2CCCO2)nnn1Cc1ccccc1 (stereo unspecified),-14.7
7,CCNC(=O)N1CCc2ccc(NC(=O)NCc3ccsc3)cc21,47
8,NC(=O)C1CN(C(=O)Nc2ccccc2Oc2ccccc2Cl)CCO1 (stereo unspecified),-67.7
9,O=C(NC1CCC1)[C@@H]1C[C@@H]2CCN(Cc3cccs3)C[C@@H]2O1,50
10,CS(=O)(=O)N1CCOCC2(CN(Cc3ccsc3)CCO2)C1 (stereo unspecified),0.139
11,Cn1ccnc1CN1CCC(CCC(=O)Nc2ccccc2Cl)CC1,9.72
12,COCCO[C@H]1CCN(C(=O)NC2CC2)[C@H]1Cc1cnn(C)c1,62.8
13,Cc1ccc(-c2cc(C(=O)NCCCc3csc(N)n3)[nH]n2)s1,56.5
14,Cn1nc2c(cc1=O)CN(c1ncnc3ccsc13)CC2,34.6
15,COc1ccc(Oc2cc(CN)ccn2)cc1,62.4
16,COc1cc(C(=O)NCC2CCCO2)nc2c(C)cc(F)cc12 (stereo unspecified),-14.8
17,Cn1ccc(C(=O)N2CCN(c3cc(C#N)ccn3)CC2)cc1=O,59.4
18,CCOCC(=O)N1CCC(c2nccn2C)CC1,11.8
19,COc1c(F)cc(-c2cn(CCn3c(C)cc(C)nc3=O)nn2)cc1Cl,-4.68
20,CCc1cc(N2CC(N3CCCCC3C)C2)n2nccc2n1 (stereo unspecified),12.8
21,Cc1cc(C[C@@H]2CCC[C@H]2NCc2cc(C)c(O)c(C)c2)on1,26.7
22,CC(C)c1nnc2n1CCN(CC(=O)N1CCc3ccccc3C1)C2,46.5

row,Structure (SMILES),INHIBITION [%]
1,Cc1ncsc1CN1CC[C@H]2OCC[C@@]2(C(=O)N2CCOCC2)C1,11.4
2,CCn1cc2c(n1)CN(Cc1ccncc1)CC2COCC1CC1 (stereo unspecified),40.9
3,CCCOc1ccccc1CCCNc1ncnc2oc(C)nc12,83.5
4,Cn1ccc(C(=O)NC2CCC23CCN(Cc2cnn(C)c2)CC3)c1 (stereo unspecified),-28.7
5,Cc1ncsc1CN1C[C@H](C(=O)NCC2CC2)[C@@H]2CCO[C@@H]2C1,24.9
6,CC(C)c1noc(CCCC(=O)N2CCN(Cc3cccnc3)CC2)n1,-40.2
7,COc1ccc(S(=O)(=O)NC(=O)COC2CCCCC2)cc1,14.1
8,COC(=O)CN1CC2(CCNCC2)COc2ccccc2S1(=O)=O,27.6
9,CC(C)CNC(=O)CN(CC(=O)NCC(C)C)S(C)(=O)=O,37.4
10,c1ccc(CN2CCCC(c3nccnc3-n3ccnc3)C2)cc1 (stereo unspecified),33.5
11,COc1ccc(CCNC(=O)N2CCCC(c3nncn3C)C2)cc1 (stereo unspecified),-12.1
12,CCS(=O)(=O)NCc1nc(C)cc(N2CCOCC2)n1,65.2
13,O=C1C[C@H]2[C@@H](CCN2C(=O)c2ccoc2)N1CCN1CCOCC1,-6.23
14,Cc1cc(N(C)CCn2ccnc2C)n2nccc2n1,48.1
15,COc1ccc(CCNC(=O)C(C)Nc2cc(C)ccc2C)cc1 (stereo unspecified),44.9
16,CN1CCCC1c1ccc(C(=O)Nc2c3c(nn2C)CCC3)s1 (stereo unspecified),56
17,CN(C)CCN1Cc2ncn(C)c2C(COCC(=O)N(C)C)C1 (stereo unspecified),50
18,O=C(c1ccoc1)N1CC[C@@H]2[C@@H](CC1)OCCN2c1cccnc1,45.8
19,CCNC(=O)CCN1CCCC1c1cccc2c1OCCO2 (stereo unspecified),-2.23
20,CNC(=O)c1ccc(CN(C(C)C)C(C)C)o1,47.9
21,COCCN(CC1CC1)c1nc(CCN)nc2sc(C)c(C)c12,65.3
22,CCOCC1CN(C(=O)COc2ccccc2C)Cc2ncn(C)c21 (stereo unspecified),24.6

row,Structure (SMILES),INHIBITION [%]
1,CCN1CCC2(CCN(Cc3ccc(OC)cc3)CC2)C1=O,38.3
2,CCN(Cc1cnn(C)c1)C[C@H]1CC[C@@H](Cc2ccc(C)nc2)O1,12.9
3,Cc1cnn(CC2CCCCN2c2ncnc3ccccc23)c1 (stereo unspecified),-34.6
4,CC1CCCN(c2ccccc2OCC(=O)NC2CC2)C1 (stereo unspecified),42.6
5,O=S(=O)(Cc1ccc(F)c(Cl)c1)NCCOc1cccnc1,-11.4
6,O=C(NCc1ccccc1Cn1cncn1)N1CCCC1,-33.3
7,O=C(NC1CCC1)C1=NOC2(CCN(Cc3ccc(F)cc3)C2)C1 (stereo unspecified),64.9
8,O=C(O)c1c(-c2ccoc2)ncc2c1CCN(C1CCOC1)C2 (stereo unspecified),21.6
9,CCS(=O)(=O)N1CCOC2(CCCN(c3ccc(C)nn3)C2)C1 (stereo unspecified),5.65
10,CN(C)CCN1C[C@@H]2CN(S(=O)(=O)c3ccccc3)C[C@@H]2C1=O,53.9
11,O=C(C1CCOCC1)N1C[C@H]2CCC[C@@]2(COc2cccnc2)C1,23.6
12,O=C(Cc1noc(C(=O)NCCO)n1)Nc1cccc(C(F)(F)F)c1,25.2
13,CC(C)CS(=O)(=O)N1CCC2(CN(c3cccc(F)c3)C(=O)CN2C)C1 (stereo unspecified),55.5
14,Cc1nc2cc(C(=O)N3CCn4c(nnc4C4CC4)C3)ccc2s1,10.9
15,CCS(=O)(=O)N1CCCC2(COCCN(c3cnccn3)C2)C1 (stereo unspecified),45.8
16,CN1CC2(CCCN(Cc3ccccc3OCC(=O)O)C2)OC1=O (stereo unspecified),1.37
17,Cc1nc(Nc2nccs2)cc(C2CN(C(C)C)C2)n1,-17.9
18,CC(C)Oc1ccc2c(NC(=O)CN(C)C)nn(CC(F)(F)F)c2c1,42.3
19,Cc1ccc2oc(SCC(N)=O)nc2n1,18.4
20,Cc1nn(C)c(N(C)C)c1CNC1CCOc2c(Cl)cccc21 (stereo unspecified),-17.7
21,CC(C)N1CCO[C@@H]2CN(C(=O)NCc3ccccc3)CC[C@@H]2C1,32.1
22,CNc1snc(C)c1C(=O)N1CCCC(n2ccnc2C)C1 (stereo unspecified),37.9

row,Structure (SMILES),INHIBITION [%]
1,CN(C)CCOCc1nnc2n1CCN(Cc1ccoc1)CC2,0.618
2,CC(=O)N1CCN(CCNC(=O)NC(C)Cn2ccnc2)CC1 (stereo unspecified),43.5
3,COc1ccc(C2(C(=O)N3CC(c4cccnc4)C3)CC2(C)C)cc1 (stereo unspecified),55.4
4,O=C([C@H]1CC[C@@H]2[C@@H](CCN2C2CCOCC2)O1)N1CCOCC1,25.6
5,CN(c1ncc(S(N)(=O)=O)s1)C1CCc2ccccc21 (stereo unspecified),36.5
6,O=C(Cc1ccsc1)N1CCC(c2ccncc2)CC1,45.2
7,O=c1cc2c(nn1CN1CCSCC1)CCC2,51
8,CC(C(=O)NCc1ccnc(N(C)C)c1)n1cccn1 (stereo unspecified),49.4
9,CC(C)C(C)NC(=O)Nc1ccc(CS(C)(=O)=O)cc1 (stereo unspecified),3.16
10,COCCN1C(=O)C2(CCN(CC3CC3)CC2)c2ccccc21,55.7
11,CCCN1CC[C@@H]2[C@@H](CO[C@H]2CNC(=O)c2nccn2C)C1,34
12,Cc1cc(OCCC(=O)Nc2cccc(F)c2)nnc1C,-9.93
13,CN1C(=O)C2(CCN(c3ncccc3C(=O)O)CC2)c2ccccc21,-20.6
14,Cc1nnc(SCCCNC(=O)c2ccc3c(c2)OCO3)s1,33.4
15,COCCNc1nnc(-c2ccc(C)nc2)s1,-74.5
16,CC1CCCCN1c1nc2c(c(=O)[nH]1)CCN(Cc1ccccc1O)C2 (stereo unspecified),23.4
17,Nc1nccnc1C(=O)NCCCNc1ccc(C(F)(F)F)cn1,25.55
18,CCCC(=O)N(CCCN1CCOCC1)c1nc2c(C)c(C)ccc2s1,60.1
19,OCCN1CCC(Cc2nccs2)CC1,13.955
20,Cc1nn(C)c(C)c1CNC(=O)CCn1ncc2c(Cl)cccc21,49.9
21,Cc1cccc(CNc2cncc(-n3cccn3)n2)c1,47.6
22,CN(Cc1ccco1)Cc1ccccc1CNC(=O)c1ccncc1,-4.86

row,Structure (SMILES),INHIBITION [%]
1,COc1ccc(CN2CCC3(CC(=O)N(c4cccc(F)c4)C3)C2)cc1 (stereo unspecified),21.1
2,CN1CCCC1CCNC(=O)Nc1ccccc1 (stereo unspecified),27.3
3,CC(=O)Nc1ccc(SCC(O)COCc2ccccc2)cc1 (stereo unspecified),16.6
4,Cc1nccn1-c1cccc(C2CCCN2S(=O)(=O)N(C)C)n1 (stereo unspecified),53
5,CC(C)(C)OC(=O)N1CCC[C@H](NCc2cc[nH]c2)C1,49.5
6,CNC(=O)CNC(=O)Nc1cc(-c2ccccc2)ns1,73.3
7,Cc1cn2c(=O)c(-c3ccnc(N4CCC[C@@H]4CO)n3)cnc2s1,4.08
8,N#Cc1ccc(NC2CCN(CC(F)F)CC2)c(F)c1,8.53
9,CC(C)(C)C(=O)NCCC(=O)NCCc1ccn(-c2ccccc2)n1,23.4
10,CCCNC(=O)c1cc(OC)c(OC)cc1N(C)S(C)(=O)=O,24.9
11,CCc1cc(-c2nccn2-c2ccccc2CN2CCOCC2)on1,-4.51
12,O=C(Nc1ccccc1)N1CCn2c(nnc2C2CCNCC2)C1,11.8
13,Cc1noc(OCC(=O)N2CCCCC2C)n1 (stereo unspecified),-26.4
14,Cc1nn(C)c(N2CCOCC2)c1CNCc1ccc(C(C)O)cc1 (stereo unspecified),43.2
15,CCc1nc(NC(=O)N(C)Cc2ccoc2)nn1C,63.6
16,NC(=O)c1cccc(C2CCN(c3ncccn3)CC2)n1,52.7
17,CC1CN(C)CCN1C(=O)c1ccn(-c2ccccc2)n1 (stereo unspecified),63.5
18,CSc1ccc(S(=O)(=O)NC2CNC(=O)C2)cc1 (stereo unspecified),42.1
